Reference: PubChem BioAssay (NCI)
Where “and” joins values, the source holds several entries; their conditions need not be identical. Identical values can stand only once. Compounds without any hit were thinned out: in the full panel of roughly 79,000, 15% have a hit. Rule as the data show it: active = growth inhibition above about 70%; inactive = the rest.

What was measured:
[1] = NCI Yeast Anticancer Drug Screen. Data for the rad50 strain (AID 155);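 also: 0% = growth of vehicle-only cultures of the same strain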; details: S. cerevisiae rad50 strain growth inhibition, hits give high values; at 50.0 µM unless noted
Method in brief: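 Compounds were tested on a yeast strain with an engineered DNA damage repair alteration; the reported value is growth inhibition normalised to vehicle treatment.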

[2] = NCI Yeast Anticancer Drug Screen. Data for the mec2-1 strain (AID 157); details: S. cerevisiae mec2-1 strain, hits give high values; at 50.0 µM unless noted
Method in brief: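 Using mec2-1 yeast: add compound, measure growth, express inhibition versus vehicle-treated cultures.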

[3] = NCI Yeast Anticancer Drug Screen. Data for the sgs1 mgt1 strain (AID 161);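 also: 0% = growth of cultures given vehicle only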; details: S. cerevisiae sgs1 mgt1 strain, hits give high values; at 50.0 µM unless noted
Method in brief: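 Yeast cells carrying a defined DNA-repair defect were exposed to test compounds. Growth inhibition was measured relative to vehicle-treated controls.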

[4] = NCI Yeast Anticancer Drug Screen. Data for the cln2 rad14 strain (AID 165);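 also: 0% = growth equal to vehicle treated cultures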; details: S. cerevisiae cln2 rad14 strain, hits give high values; at 50.0 µM unless noted
Method in brief: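 Yeast strain cln2 rad14, bearing defects in cell cycle control and DNA repair, serves as the test system; values reflect growth inhibition compared with vehicle.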

[5] = NCI Yeast Anticancer Drug Screen. Data for the bub3 strain (AID 167); details: S. cerevisiae bub3 mutant strain, hits give high values; at 50.0 µM unless noted
Method in brief: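 Growth of a checkpoint-deficient yeast mutant is measured after compound exposure. Values represent inhibition relative to vehicle.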

[6] = NCI Yeast Anticancer Drug Screen. Data for the mlh1 rad18 strain (AID 175); details: S. cerevisiae mlh1 rad18 strain growth inhibition, hits give high values; at 50.0 µM unless noted
Method in brief: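 Steps: expose repair-defective yeast to compound; measure growth; express inhibition against vehicle-treated controls.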

Measured: growth inhibition

CCCCCCCOC(=O)C1(O)CCCCC1
inactive: [1] 6.1% | [2] 1.25% | [3] 6.65% | [4] 32.5% | [5] 16.8% | [6] -16.6%

COc1ccccc1NC(=O)C1=C(C)NC(C)=C(C(=O)Nc2ccccc2OC)C1c1ccc(C)cc1
inactive: [1] 12.7% | [2] -10.3% | [3] 3.75% | [4] 12.1% | [5] 12.3% | [6] -0.85%

O=C1/C(=C/c2cccnc2)SC(=S)N1Cc1ccco1
inactive: [1] 2.7% | [2] -21.1% | [3] -8.85% | [4] 40% | [5] -6.45% | [6] 1.45%

C=C1C2CCC(C2)C1(C)CC/C=C(/C)CO (stereo unspecified) (tested in a mixture with another compound)
inactive: [1] 34.4% and 47.7% | [2] 9.65% and 7.15% | [3] 33.2% and 41.6% | [4] 20.2% and 7.3% | [5] 35.5% and 19.8% | [6] 16.4% and 26.4%

Cc1cccc(Cl)c1NC(=O)c1c(Cl)c(Cl)c(Cl)c(Cl)c1C(=O)O
inactive: [1] 11.4% | [2] 10.6% | [3] -0.35% | [4] -30.1% | [5] -1.65% | [6] 22.2%

C=C[C@]1(C)C=C2CC[C@@H]3[C@](C)(CCC[C@@]3(C)C(=O)O)[C@H]2CC1
inactive: [1] 14.5% | [2] 8.7% | [3] 13.8% | [4] -9.05% | [5] -1.9% | [6] 29.8%

CC(=O)NNS(=O)(=O)c1ccccc1
inactive: [1] 8.1% | [2] 28.6% | [3] 4.15% | [4] -1.15% | [5] -17.9% | [6] 16.8%

CC(C)CCn1c(=O)c2c(ncn2C)n(C)c1=O
inactive: [1] 21.9% | [2] 20.3% | [3] 22.9% | [4] 10.2% | [5] -0.5% | [6] 13.2%

Nc1ccc(S(=O)(=O)CCCl)cc1
inactive: [1] 8.7% | [2] 0.95% | [3] 18.5% | [4] 22.2% | [5] 13.7% | [6] 11.6%

CCOC(=O)CC(C#N)(C#N)CC(=O)OCC
inactive: [1] 4.15% | [2] 21.3% | [3] 5.85% | [4] -0.1% | [5] 26.8% | [6] -0.55%

Cc1ccc2c(c1)C1(c3ccc(Cl)cc3Cl)Oc3ccc(C)cc3C(c3ccc(Cl)cc3Cl)(O2)O1
inactive: [1] -1.5% | [2] 1.5% | [3] 3.1% | [4] -4.65% | [5] -2.7% | [6] 16.6%

O=[N+]([O-])c1ccc2c(c1)S(=O)c1ccccc1-2 (stereo unspecified)
inactive: [1] -18.1% | [2] -3.65% | [3] -12.4% | [4] 1% | [5] -37.8% | [6] -4.8%

Cc1ccc(/C=C2\CCCC\C2=N\O)cc1
inactive: [1] 5.15% | [2] -7% | [3] 2.3% | [4] -10.2% | [5] -22.6% | [6] 2.15%

CC(C)CCO/N=C(\N)N=C(N)N
inactive: [1] -17.4% | [2] -5.8% | [3] 14.3% | [4] 2.7% | [5] -1.75% | [6] -1.9%

Nc1nc(-c2ccco2)cc(-c2ccco2)n1
inactive: [1] -23.4% | [2] -23.2% | [3] -18.8% | [4] 12.8% | [5] -20.1% | [6] -31.1%

COC(=O)C(=O)C(C#N)c1ccccc1Cl (stereo unspecified)
inactive: [1] 3.45% | [2] -17.2% | [3] 0.35% | [4] 0.5% | [5] -5.75% | [6] 5.15%

C1=NC(c2ccccc2)=CN(C2CCCCCCCCCCC2)C1(c1ccccc1)C1CCCCCCCCCCC1 (stereo unspecified)
inactive: [1] -18.2% | [2] -8.55% | [3] -12% | [4] -19.4% | [5] 12.3% | [6] 13.2%

Clc1ccc(/C=N\OCc2ccc(Cl)c(Cl)c2)cc1Cl
inactive: [1] -9.85% | [2] -13.1% | [3] 2.1% | [4] -17.9% | [5] -4.85% | [6] -5.25%

Cc1sc2nc3n(c(=O)c2c1C)N=CN(c1ccc(Cl)cc1)C3
inactive: [1] 5.5% | [2] 5.1% | [3] 7.8% | [4] -3.15% | [5] 0.05% | [6] -45.2%

O=c1c(-c2ccccc2)c[nH]c2ccccc12
inactive: [1] 26.7% | [2] 16.6% | [3] 20.9% | [4] 8.45% | [5] -10.9% | [6] 44.5%

O=C(Oc1cccc(O)c1)c1ccccc1
inactive: [1] -7.25% | [2] 11% | [3] -9.15% | [4] -18.8% | [5] 19.9% | [6] -6.1%

Cc1cc(C)cc(N(C2=NCCS2)C2=NCCS2)c1
inactive: [1] 5% | [2] -4.55% | [3] -2.35% | [4] 0.45% | [5] 21.9% | [6] 4.9%

CCCCSCC(N)CO (stereo unspecified)
inactive: [1] 9.05% | [2] 5.2% | [3] 10.7% | [4] -34.2% | [5] 0.55% | [6] 1.75%

CN(C)CCN(C)C(=O)C1CCCN1C(=O)OCc1ccccc1 (stereo unspecified)
inactive: [1] -44.6% | [2] -56% | [3] -53.8% | [4] 9.3% | [5] -37.6% | [6] -46.8%

CC(C)(CO)C(O)C(=O)NN (stereo unspecified)
inactive: [1] -2.8% | [2] 2.95% | [3] 8.6% | [4] -6.25% | [5] -3.9% | [6] 3.25%

NC(=O)c1ccc(F)cc1
inactive: [1] -42.3% | [2] -29.6% | [3] -7.7% | [4] -16.1% | [5] -18.2% | [6] -10.5%

CC(C)CCOC(=O)C(O)c1ccccc1 (stereo unspecified)
inactive: [1] 15.6% | [2] 2.8% | [3] 0.4% | [4] -22.2% | [5] -25.7% | [6] 8.45%

O=C(/C=C/c1ccccc1)CSc1ncn[nH]1
inactive: [1] 10.1% | [2] 5.4% | [3] 8.7% | [4] 4.75% | [5] 19.4% | [6] -7.4%

Cc1c([N+](=O)[O-])cc(C(C)(C)C)c(OC(=O)c2ccccc2)c1[N+](=O)[O-]
inactive: [1] 41.5% | [2] 24.7% | [3] 41% | [4] 16.3% | [5] 25.4% | [6] 20.4%

O=C1c2cc3c(cc2CC12Cc1cc4c(cc1C2=O)CCC4)CCCC3 (stereo unspecified)
inactive: [1] 6.45% | [2] -52.5% | [3] 1.45% | [4] -29.1% | [5] 0.35% | [6] -22.5%

O=[N+]([O-])c1ccn(Cc2ccccc2)c1
inactive: [1] -6.25% | [2] 2.95% | [3] 5.65% | [4] -41.5% | [5] -14.2% | [6] 9.5%

COc1cc(OC)c(I)cc1Cl
inactive: [1] -10.1% | [2] -37.5% | [3] 4.55% | [4] 13.4% | [5] -29.2% | [6] -12.3%

CC1(C)N=C(Oc2cc(Cl)cc(Cl)c2)NC(=S)N1
inactive: [1] 11.8% | [2] -8.3% | [3] 24% | [4] 21.2% | [5] 7% | [6] 24%

CC(C)c1cccc(C(C)C)c1NC(=O)N1CCCCC1
inactive: [1] 4.8% | [2] -16.2% | [3] 0.05% | [4] 3.85% | [5] -1.65% | [6] 10.2%

C(/C=C/c1ccccc1)=Nc1ccc(SSc2ccc(N=C/C=C/c3ccccc3)cc2)cc1
inactive: [1] 38.2% | [2] 6.25% | [3] 4.65% | [4] -13% | [5] -3.05% | [6] 27.9%

O=C1CCC(=O)N1CNc1cccc(NCN2C(=O)CCC2=O)c1
inactive: [1] -5.35% | [2] -30.9% | [3] 11.9% | [4] 10.5% | [5] 3.9% | [6] -4.6%

O=c1c2cncnc2sc2nc3ccccc3n12
inactive: [1] 16.1% | [2] -9.55% | [3] 28.3% | [4] 11.9% | [5] 15.3% | [6] 23.4%

N#Cc1ccc(OC(=O)Nc2ccc(F)cc2)cc1
inactive: [1] -4.1% | [2] -14.2% | [3] 12.2% | [4] 18.6% | [5] 10.7% | [6] 8.8%

CCC1([N+](=O)[O-])COC(CCc2ccccc2)OC1 (stereo unspecified)
inactive: [1] 6.3% | [2] -20.9% | [3] 10.8% | [4] -30.1% | [5] -0.25% | [6] -19.9%

CN(CCO)CCCC1COc2ccccc2O1 (stereo unspecified)
inactive: [1] -31.6% | [2] -39.1% | [3] -21.1% | [4] 6.5% | [5] -8.65% | [6] -8.35%

CC(O)COC(C)C (stereo unspecified)
inactive: [1] 8.55% | [2] -5.7% | [3] 17.7% | [4] 2.85% | [5] -1.85% | [6] 19.8%
